Data published in the supplement of paper PMC9262897, “Low-cost anti-mycobacterial drug discovery using engineered E. coli” (Nature Communications, 2022).
Structures can show the parent of a compound that is named as a salt. ± gives the standard deviation of the averaged measurements.

Columns and labels:
Test in all cases: growth (OD600 after 10 h); higher = more growth (less inhibition)
[1] = system: E. coli TESEC Alr+ wild-type control; conditions: compound 0.1 mM; raw OD600 reference: median of DMSO wells 0.241, cell-free background 0.041
Protocol: (§1)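 TESEC Mtb Alr E. coli, or the Alr+ wild-type control, in 384-well plates with Prestwick library compounds at 0.1 mM and 1% DMSO, across arabinose induction levels of 1E3 to 1E7 nM. Growth is read as OD600 after 10 h at 37 °C in triplicate biological replicates.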

E. coli TESEC Mtb Alr [2] = conditions: compound 0.1 mM
Protocol: as §1

E. coli TESEC Mtb Asd = conditions: compound 0.1 mM
Protocol: (§2)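 TESEC E. coli strains in which the native enzyme is deleted and replaced by arabinose-inducible Mtb Asd, DapB, CysH or TrpD, each grown in its selective medium. Strains were screened against the Prestwick library at 0.1 mM and 1% DMSO in 384-well format at low and high arabinose induction. Growth is read as OD600 after 10 h in triplicate.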

E. coli TESEC Mtb DapB = conditions: compound 0.1 mM
Protocol: as §2

E. coli TESEC Mtb Alr [3] = conditions: compound 0.1 mM; remark: listed apart in the source
Protocol: (§3)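 TESEC Mtb Alr E. coli (ΔaraC ΔtolC ΔentC Δalr ΔdadX, arabinose-inducible Mtb Alr) or the Alr+ wild-type control strain, grown in defined M9-fructose medium without D-alanine in 96-well plates with Prestwick library compounds at 0.1 mM and 1% DMSO. Low Alr induction is 0.1 µM arabinose and high induction is 10 mM arabinose.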

[4] = system: E. coli TESEC Alr+ wild-type control; conditions: compound 0.1 mM; raw OD600 reference: median of DMSO wells 0.49, cell-free background 0.052
Protocol: as §3

[5] = arabinose 1000 nM, raw OD600 reference: median of DMSO wells 0.294, cell-free background 0.041
[6] = arabinose 10000 nM, raw OD600 reference: median of DMSO wells 0.264, cell-free background 0.041
[7] = arabinose 100000 nM, raw OD600 reference: median of DMSO wells 0.201, cell-free background 0.041
[8] = arabinose 1000000 nM, raw OD600 reference: median of DMSO wells 0.193, cell-free background 0.041
[9] = arabinose 10000000 nM, raw OD600 reference: median of DMSO wells 0.146, cell-free background 0.041
[10] = arabinose induction (level): High, raw OD600 reference: median of DMSO wells 0.331, cell-free background 0.041
[11] = arabinose induction (level): Low, raw OD600 reference: median of DMSO wells 0.417, cell-free background 0.041
[12] = arabinose induction (level): High, raw OD600 reference: median of DMSO wells […], cell-free background 0.041
[13] = arabinose induction (level): Low, raw OD600 reference: median of DMSO wells 0.227, cell-free background 0.041
[14] = arabinose 100 nM, raw OD600 reference: median of DMSO wells 0.413, cell-free background 0.052
[15] = arabinose 10000000 nM, raw OD600 reference: median of DMSO wells […], cell-free background 0.052

Row | SMILES | growth [1] | growth (E. coli TESEC Mtb Alr [2]; [5]) | growth (E. coli TESEC Mtb Alr [2]; [6]) | growth (E. coli TESEC Mtb Alr [2]; [7]) | growth (E. coli TESEC Mtb Alr [2]; [8]) | growth (E. coli TESEC Mtb Alr [2]; [9]) | growth (E. coli TESEC Mtb Asd; [10]) | growth (E. coli TESEC Mtb Asd; [11]) | growth (E. coli TESEC Mtb DapB; [12]) | growth (E. coli TESEC Mtb DapB; [13]) | growth (E. coli TESEC Mtb Alr [3]; [14]) | growth (E. coli TESEC Mtb Alr [3]; [15]) | growth [4]
1 | CC1(C)O[C@@H]2C[C@H]3[C@@H]4CCC5=CC(=O)C=C[C@]5(C)[C@H]4[C@@H](O)C[C@]3(C)[C@]2(C(=O)CO)O1 [Desonide] | 0.185 ± 0.0048 | 0.252 ± 0.0091 | 0.254 ± 0.011 | 0.172 ± 0.014 | 0.15 ± 0.005 | 0.144 ± 0.0029 | 0.208 ± 0.0068 | 0.378 ± 0.065 | 0.181 ± 0.005 | 0.248 ± 0.034 | 0.414 ± 0.011 | 0.302 ± 0.019 | 
2 | COc1ccccc1OCC(O)CO (stereo not given) [Guaifenesin] | 0.238 ± 0.0069 | 0.306 ± 0.021 | 0.274 ± 0.0056 | 0.191 ± 0.0043 | 0.19 ± 0.0056 | 0.141 ± 0.0035 | 0.427 ± 0.031 | 0.377 ± 0.14 | 0.192 ± 0.013 | 0.228 ± 0.023 | 0.408 ± 0.011 | 0.345 ± 0.015 | 0.535 ± 0.093
3 | CCOC(=O)O[C@]1(C(=O)COC(=O)CC)CC[C@H]2[C@@H]3CCC4=CC(=O)C=C[C@]4(C)[C@H]3[C@@H](O)C[C@@]21C [Prednicarbate] | 0.201 ± 0.0033 | 0.268 ± 0.0098 | 0.271 ± 0.0029 | 0.269 ± 0.025 | 0.199 ± 0.012 | 0.174 ± 0.013 | 0.438 ± 0.024 | 0.37 ± 0.053 | 0.193 ± 0.008 | 0.237 ± 0.026 | 0.401 ± 0.0095 | 0.28 ± 0.027 | 
4 | CN(C)CCN1C(=O)c2ccccc2N(C)c2ccccc21 [Dibenzepine hydrochloride] | 0.234 ± 0.0039 | 0.312 ± 0.018 | 0.286 ± 0.0089 | 0.185 ± 0.03 | 0.167 ± 0.0098 | 0.139 ± 0.0036 | 0.23 ± 0.059 | 0.317 ± 0.04 | 0.165 ± 0.012 | 0.187 ± 0.0044 | 0.415 ± 0.0072 | 0.34 ± 0.015 | 
5 | N[C@@H]1CONC1=O [D-cycloserine] | 0.246 ± 0.0051 | 0.0374 ± 0.00045 | 0.0389 ± 0.00083 | 0.277 ± 0.0054 | 0.155 ± 0.0017 | 0.132 ± 0.0031 | 0.252 ± 0.066 | 0.354 ± 0.081 | 0.2176 ± 0.0016 | 0.245 ± 0.044 | 0.0455 ± 0.00047 | 0.328 ± 0.015 | 
6 | c1ccc(CC2=NCCN2)cc1 [Tolazoline hydrochloride] | 0.2459 ± 0.0022 | 0.301 ± 0.018 | 0.253 ± 0.0071 | 0.191 ± 0.0077 | 0.172 ± 0.0039 | 0.149 ± 0.0054 | 0.264 ± 0.08 | 0.435 ± 0.036 | 0.191 ± 0.017 | 0.256 ± 0.052 | 0.413 ± 0.007 | 0.364 ± 0.012 | 
7 | CC(C)(C)NC[C@H](O)c1ccc(O)c(CO)c1 [Levalbuterol hydrochloride] | 0.235 ± 0.005 | 0.305 ± 0.011 | 0.273 ± 0.0041 | 0.197 ± 0.0075 | 0.214 ± 0.023 | 0.141 ± 0.0037 | 0.242 ± 0.05 | 0.32 ± 0.084 | 0.168 ± 0.033 | 0.179 ± 0.088 | 0.4232 ± 0.00093 | 0.318 ± 0.01 | 
8 | C[C@]12CC[C@@H]3c4ccc(OS(=O)(=O)O)cc4CC[C@H]3[C@@H]1CCC2=O [Estropipate] | 0.229 ± 0.0082 | 0.277 ± 0.011 | 0.251 ± 0.0064 | 0.177 ± 0.011 | 0.151 ± 0.011 | 0.127 ± 0.0018 | 0.301 ± 0.023 | 0.413 ± 0.039 | 0.194 ± 0.016 | 0.195 ± 0.013 | 0.41 ± 0.0049 | 0.267 ± 0.0063 | 
9 | O=P(O)(O)C(O)(Cn1ccnc1)P(=O)(O)O [Zoledronic acid hydrate] | 0.241 ± 0.0059 | 0.279 ± 0.0055 | 0.278 ± 0.0062 | 0.192 ± 0.022 | 0.211 ± 0.0037 | 0.134 ± 0.0016 | 0.257 ± 0.083 | 0.357 ± 0.034 | 0.193 ± 0.0053 | 0.279 ± 0.069 | 0.421 ± 0.011 | 0.294 ± 0.021 | 
10 | CCOC(=O)[N-]c1c[n+](N2CCOCC2)no1 [Molsidomine] | 0.245 ± 0.0064 | 0.307 ± 0.0077 | 0.27 ± 0.0035 | 0.244 ± 0.048 | 0.182 ± 0.0019 | 0.166 ± 0.0027 | 0.305 ± 0.1 | 0.338 ± 0.084 | 0.207 ± 0.022 | 0.23 ± 0.02 | 0.408 ± 0.014 | 0.313 ± 0.022 | 
11 | CC/C(=C(\c1ccccc1)c1ccc(OCCN(C)C)cc1)c1ccccc1 [Tamoxifen citrate] | 0.0423 ± 0.0005 | 0.0419 ± 0.002 | 0.048 ± 0.0005 | 0.0466 ± 0.0016 | 0.0485 ± 0.0015 | 0.0425 ± 0.00078 | 0.0517 ± 0.002 | 0.0526 ± 0.002 | 0.04873 ± 0.00038 | 0.0937 ± 0.078 | 0.0503 ± 0.00091 | 0.0549 ± 0.0014 | 
12 | O=C1NCCN1CCN1CCC(c2cn(-c3ccc(F)cc3)c3ccc(Cl)cc23)CC1 [Sertindole] | 0.0429 ± 0.0029 | 0.04057 ± 0.00035 | 0.04073 ± 0.00025 | 0.0409 ± 0.0004 | 0.04 ± 0.0001 | 0.0443 ± 0.0027 | 0.0531 ± 0.0039 | 0.0504 ± 0.003 | 0.102 ± 0.09 | 0.0562 ± 0.012 | 0.167 ± 0.2 | 0.0524 ± 0.00098 | 
13 | CC(C)NC(=N)NC(=N)Nc1ccc(Cl)cc1 [Proguanil hydrochloride] | 0.216 ± 0.0044 | 0.261 ± 0.006 | 0.275 ± 0.0087 | 0.176 ± 0.013 | 0.143 ± 0.0015 | 0.142 ± 0.0028 | 0.216 ± 0.048 | 0.31 ± 0.068 | 0.207 ± 0.03 | 0.244 ± 0.016 | 0.422 ± 0.009 | 0.345 ± 0.019 | 
14 | CCn1nc(C(=O)O)c(=O)c2cc3c(cc21)OCO3 [Cinoxacin] | 0.0813 ± 0.0028 | 0.0736 ± 0.006 | 0.0622 ± 0.0033 | 0.089 ± 0.0035 | 0.108 ± 0.0017 | 0.139 ± 0.0015 | 0.335 ± 0.024 | 0.244 ± 0.035 | 0.211 ± 0.013 | 0.212 ± 0.0088 | 0.0933 ± 0.016 | 0.0712 ± 0.0049 | 
15 | Cc1ccc(NC(=O)c2ccc(CN3CCN(C)CC3)cc2)cc1Nc1nccc(-c2cccnc2)n1 [Imatinib] | 0.171 ± 0.0085 | 0.23 ± 0.0032 | 0.241 ± 0.00089 | 0.141 ± 0.009 | 0.119 ± 0.0081 | 0.161 ± 0.0024 | 0.185 ± 0.02 | 0.334 ± 0.063 | 0.185 ± 0.011 | 0.217 ± 0.02 | 0.4192 ± 0.0028 | 0.241 ± 0.018 | 
16 | CS(=O)(=O)OCCCCOS(C)(=O)=O [Busulfan] | 0.241 ± 0.017 | 0.287 ± 0.025 | 0.272 ± 0.0066 | 0.233 ± 0.026 | 0.184 ± 0.0057 | 0.139 ± 0.0018 | 0.378 ± 0.022 | 0.414 ± 0.036 | 0.209 ± 0.0074 | 0.286 ± 0.024 | 0.4123 ± 0.004 | 0.362 ± 0.029 | 
17 | CCN(CC)CCNC(=O)COc1ccc(OC)cc1 [Mefexamide hydrochloride] | 0.24 ± 0.0042 | 0.285 ± 0.019 | 0.2683 ± 0.0018 | 0.196 ± 0.01 | 0.182 ± 0.0058 | 0.143 ± 0.0038 | 0.304 ± 0.1 | 0.411 ± 0.013 | 0.225 ± 0.041 | 0.227 ± 0.026 | 0.421 ± 0.0097 | 0.343 ± 0.0047 | 
